# Measured values reported in PubChem BioAssay.
# For part of these data: Measured potencies and affinities stand elsewhere. Activity calls are given as the source filed them.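 The calls were made as follows, unless noted: active = fluorescence ratio normalized to control raised more than 50% in primary screen plus both repeat runs; inactive = the rest.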
# Key:
# [1] = system: TRPC4 beta (transient receptor potential cation channel C4), mouse; assay: activators of mouse TRPC4 channel, confirmation, cell-based, Fluo4 calcium, HEK293 TRPC4beta/mu-opioid, duplicates, 10 µM (AID 2426); details: Fluo4 calcium fluorescence, at 10 µM; active compounds read high;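 as to activation: percent rise of integrated ratio over buffer wells lacking compound which define 0%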
# [2] = system: transient receptor potential cation channel C4 beta (TRPC4), mouse; assay: activators of mouse TRPC4 channel, confirmation, cell-based, second round, Fluo4, HEK293 TRPC4beta/mu-opioid, 1 µM (AID 2461;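 active = primary screen active and over 50% activation in each of two duplicate runs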;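 as to activation: 0% = wells without test compound as baseline of integrated fluorescence ratio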); details: Fluo4 calcium fluorescence, at 1 µM; active compounds read high
# [3] = system: TRPC4 (transient receptor potential cation channel C4 beta), mouse; assay: positive allosteric modulators of mouse TRPC4, confirmation, cell-based, second round, Fluo-4, HEK293 TRPC4beta/mu-opioid, 1 µM (AID 2554;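 active = primary screen hit whose fluorescence ratio, in both repeats, exceeds the weak agonist control mean by 3 SD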); details: DAMGO EC20, Fluo-4 calcium flux, at 1 µM; active compounds read high
# [4] = system: TRPC4 beta (transient receptor potential cation channel C4), mouse; assay: positive allosteric modulators of mouse TRPC4, confirmation, cell-based, Fluo-4, HEK293 TRPC4beta/mu-opioid (AID 2555;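 active = primary screen hit whose calcium fluorescence ratio, in both repeats, exceeds the weak agonist control mean by 3 SD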); details: DAMGO EC20, Fluo-4 calcium flux, at 10 µM; active compounds read high
# [5] = target: Short transient receptor potential channel 4 (Mus musculus) (UniProt Q9QUQ5); assay: inhibitors of mouse TRPC4 channel, confirmation, cell-based, Fluo4, HEK293 TRPC4beta/mu-opioid (AID 2636;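 active = calcium signal cut by more than 3 SD below the full-agonist control yet still positive, in both repeats and the earlier primary screen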); details: DAMGO, Fluo4 calcium flux, at 10 µM; active compounds read high
# Sequence of Short transient receptor potential channel 4 (Mus musculus) (Q9QUQ5 whole entry, looked up): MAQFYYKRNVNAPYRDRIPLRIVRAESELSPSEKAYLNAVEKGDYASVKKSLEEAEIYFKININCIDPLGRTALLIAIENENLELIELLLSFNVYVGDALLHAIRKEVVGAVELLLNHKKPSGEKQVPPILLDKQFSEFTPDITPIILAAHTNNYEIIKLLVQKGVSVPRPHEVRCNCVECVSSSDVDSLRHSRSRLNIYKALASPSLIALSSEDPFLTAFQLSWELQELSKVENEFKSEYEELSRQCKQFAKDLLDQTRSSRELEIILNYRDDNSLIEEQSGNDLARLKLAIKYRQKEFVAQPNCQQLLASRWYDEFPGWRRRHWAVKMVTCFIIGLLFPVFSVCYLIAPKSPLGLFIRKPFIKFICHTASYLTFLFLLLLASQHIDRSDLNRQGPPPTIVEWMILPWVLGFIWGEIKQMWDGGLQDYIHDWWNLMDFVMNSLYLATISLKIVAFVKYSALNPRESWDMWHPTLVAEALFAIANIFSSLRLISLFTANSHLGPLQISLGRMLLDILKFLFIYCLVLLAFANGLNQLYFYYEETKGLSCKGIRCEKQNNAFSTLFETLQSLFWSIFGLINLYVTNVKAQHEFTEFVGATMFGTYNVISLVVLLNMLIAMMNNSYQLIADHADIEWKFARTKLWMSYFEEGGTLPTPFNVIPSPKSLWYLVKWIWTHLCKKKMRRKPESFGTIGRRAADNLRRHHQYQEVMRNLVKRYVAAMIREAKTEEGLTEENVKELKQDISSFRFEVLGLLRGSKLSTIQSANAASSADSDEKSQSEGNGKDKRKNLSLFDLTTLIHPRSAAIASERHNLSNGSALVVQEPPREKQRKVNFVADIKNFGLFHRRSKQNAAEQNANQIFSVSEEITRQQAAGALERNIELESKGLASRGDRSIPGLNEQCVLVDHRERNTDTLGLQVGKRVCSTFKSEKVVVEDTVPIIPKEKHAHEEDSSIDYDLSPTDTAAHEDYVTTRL
# [6] = target: Short transient receptor potential channel 4 (Mus musculus) (UniProt Q9QUQ5); assay: inhibitors of mouse TRPC4 channel, confirmation, cell-based, second round, Fluo4, HEK293 TRPC4beta/mu-opioid, 1 µM (AID 2637;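 active = calcium signal ratio cut to more than 3 SD under the fully stimulated control mean yet still positive, in both repeats and the primary screen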); details: Fluo4 calcium flux, DAMGO, at 1 µM; active compounds read high
# [7] = target: Short transient receptor potential channel 4 (Mus musculus) (UniProt Q9QUQ5); assay: TRPC4 positive allosteric modulators, dose response, cell-based, HEK293 TRPC4/mu-opioid, Fluo-4 calcium, EC20 DAMGO (AID 434941;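 active = earlier screen potentiator hit that boosts the TRPC4 ion channel at some dose, with a dose response; inactive = no potentiation, no dose response, or not a prior hit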;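 also: calcium entry triggered by an EC20 dose of DAMGO at the co-expressed mu-opioid receptor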)
# [8] = target: Short transient receptor potential channel 4 (Mus musculus) (UniProt Q9QUQ5); assay: mouse TRPC4 channel inhibitors, dose response, cell-based, HEK293 TRPC4/mu-opioid, Fluo-4 calcium (AID 434942;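 active = primary screen inhibitor hit that blocks the TRPC4 channel at some tested dose, yielding a dose curve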)
# [9] = target: Short transient receptor potential channel 6 (Mus musculus) (UniProt Q61143); assay: inhibition of mouse TRPC6 channel, confirmation, selectivity assay for TRPC4 inhibitor project, cell-based, HEK293, membrane potential dye, duplicate (AID 434948;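 active = active in primary screen and both duplicates, each dropping signal beyond three positive-control SD with fluorescence still positive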); details: HEK293 TRPC6, membrane potential dye fluorescence, at 10 µM, stimulated with maximal-effect acetylcholine; active compounds read high
# Sequence of Short transient receptor potential channel 6 (Mus musculus) (Q61143 whole entry, looked up): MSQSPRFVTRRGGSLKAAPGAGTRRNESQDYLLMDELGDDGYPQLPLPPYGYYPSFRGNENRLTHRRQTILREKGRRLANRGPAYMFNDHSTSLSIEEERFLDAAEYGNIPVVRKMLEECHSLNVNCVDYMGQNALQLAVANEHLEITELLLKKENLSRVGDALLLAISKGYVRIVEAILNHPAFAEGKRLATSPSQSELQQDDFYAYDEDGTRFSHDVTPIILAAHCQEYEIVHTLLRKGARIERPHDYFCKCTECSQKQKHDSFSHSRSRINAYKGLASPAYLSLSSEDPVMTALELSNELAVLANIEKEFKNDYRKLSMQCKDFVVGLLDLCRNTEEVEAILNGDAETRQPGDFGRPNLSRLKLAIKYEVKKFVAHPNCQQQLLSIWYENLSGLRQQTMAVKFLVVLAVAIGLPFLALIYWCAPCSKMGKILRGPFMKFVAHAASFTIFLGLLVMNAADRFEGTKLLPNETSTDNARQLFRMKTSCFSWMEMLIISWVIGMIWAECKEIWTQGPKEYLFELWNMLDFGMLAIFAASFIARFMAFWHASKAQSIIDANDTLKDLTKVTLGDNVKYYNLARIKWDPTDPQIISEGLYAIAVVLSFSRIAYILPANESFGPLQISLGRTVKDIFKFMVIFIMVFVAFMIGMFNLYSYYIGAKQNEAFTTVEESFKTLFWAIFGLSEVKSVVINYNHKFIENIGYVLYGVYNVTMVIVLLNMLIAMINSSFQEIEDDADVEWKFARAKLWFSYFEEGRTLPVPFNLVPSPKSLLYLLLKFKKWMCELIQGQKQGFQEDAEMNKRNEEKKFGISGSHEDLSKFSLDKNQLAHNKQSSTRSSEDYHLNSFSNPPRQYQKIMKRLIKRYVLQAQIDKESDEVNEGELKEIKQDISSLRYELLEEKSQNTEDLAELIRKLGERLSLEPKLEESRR
# [10] = target: Short transient receptor potential channel 6 (Mus musculus) (UniProt Q61143); assay: activation of mouse TRPC6 channel, confirmation, selectivity assay for TRPC4 activator project, cell-based, HEK293, membrane potential dye, duplicate (AID 434950;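 active = membrane potential signal rise above negative control mean plus 3 SD in both duplicates, also active in the earlier TRPC4 screen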;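 as to activation: 0% = buffer only wells and 100% = acetylcholine maximal-effect wells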); details: HEK293 TRPC6, membrane potential fluorescence, at 10 µM; active compounds read high
# [11] = target: Short transient receptor potential channel 6 (Mus musculus) (UniProt Q61143); assay: TRPC6 potentiation by TRPC4 potentiator hits, confirmation, selectivity assay for TRPC4 potentiator project, HEK293 cells, membrane potential dye, duplicate (AID 434952;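 active = compound raising the membrane signal above positive-control mean plus 3 SD in both repeats, and a primary screen hit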); details: HEK293 TRPC6, membrane potential dye fluorescence, at 10 µM, maximal acetylcholine added after compound; active compounds read high
# [12] = target: Short transient receptor potential channel 4 (Mus musculus) (UniProt Q9QUQ5); assay: calcium flux activators in TRPC4/5HT1a cells, counter-screen for TRPC4 activator project, cell-based, second counter screen, HEK293 TRPC4/5HT1a, Fluo-4 (AID 434977;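 active = calcium signal rise above buffer-control mean plus 5 SD in both duplicates, and also a hit in the primary screen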;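 as to activation: plate controls were assay buffer for no effect and maximal serotonin response for full effect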); details: Fluo-4 calcium flux, at 10 µM; active compounds read high
# [13] = calcium flux inhibitors in TRPC4/5HT1a cells, confirmation, counter-screen for TRPC4 inhibitor project, cell-based, second counter screen, HEK293 TRPC4/5HT1a, Fluo-4 (AID 434978;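 active = primary screen active whose calcium signal fell more than 3 SD beyond the full-serotonin control mean in both duplicate plates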;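 also: serotonin given first at submaximal then at maximal dose after compound preincubation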); details: Fluo-4 calcium flux, at 10 µM, serotonin added to trigger calcium flux; active compounds read high
# [14] = system: TRPC4 (mouse), co-expressed with 5HT1a in HEK293; assay: calcium flux potentiators in TRPC4/5HT1a cells, confirmation, counter-screen for TRPC4 potentiator project, cell-based, second counter screen, HEK293 TRPC4/5HT1a, Fluo-4 (AID 434979;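 active = signal rise over 3 SD above mean of control wells given weak agonist, in both repeats and first screen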); details: Fluo-4 calcium flux, at 10 µM, serotonin added at its EC20 dose; active compounds read high
# [15] = calcium flux activation in mu-opioid HEK293 cells, confirmation, counter-screen for TRPC4 activator project, cell-based, HEK293 mu-opioid receptor line (AID 449723;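 active = hit in primary screen, with calcium signal over 5 SD above buffer well mean in both duplicates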;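 also: counter screen cells carry the mu-opioid receptor alone and lack TRPC4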); details: Fluo-4 calcium fluorescence, at 10 µM; active compounds read high
# [16] = calcium flux enhancement in mu-opioid HEK293 cells, confirmation, counter-screen for TRPC4 allosteric potentiator project, cell-based, HEK293 mu-opioid receptor line (AID 449724;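 active = calcium signal rise more than 3 SD above the low-dose agonist control mean, in both duplicate plates and the primary screen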); details: Fluo-4 calcium flux, at 10 µM, compound added before EC20 DAMGO stimulus; active compounds read high
# [17] = thallium flux activation in parental CHO cells, counter-screen for KCNQ1 potentiator project (AID 493006;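 active = duplicate-averaged activation above buffer control mean plus 5 SD of those controls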;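 as to activation: fluorescence ratio of max minus min over baseline after K+ and Tl+ depolarization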); details: parental CHO-K1 cells, FluxOR thallium flux, at 10 µM; active compounds read high
# [18] = target: Potassium voltage-gated channel subfamily KQT member 1 (Homo sapiens) (UniProt P51787); assay: KCNQ1 potassium channel potentiators, confirmation, FluxOR thallium flux, CHO cells, duplicates (AID 493007;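 active = potentiation averaged over duplicate wells exceeding buffer-only control mean by more than 3 SD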;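 as to outcome: cells depolarized by a potassium plus thallium sulfate stimulus after compound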;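 as to potentiation: 0% = buffer-only wells and 100% = R-L3 activator control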); details: KCNQ1 cell line, FluxOR thallium flux fluorescence, at 10 µM; active compounds read high, % of reference activator effect, buffer zero
# Sequence of Potassium voltage-gated channel subfamily KQT member 1 (Homo sapiens) (P51787 whole entry, looked up): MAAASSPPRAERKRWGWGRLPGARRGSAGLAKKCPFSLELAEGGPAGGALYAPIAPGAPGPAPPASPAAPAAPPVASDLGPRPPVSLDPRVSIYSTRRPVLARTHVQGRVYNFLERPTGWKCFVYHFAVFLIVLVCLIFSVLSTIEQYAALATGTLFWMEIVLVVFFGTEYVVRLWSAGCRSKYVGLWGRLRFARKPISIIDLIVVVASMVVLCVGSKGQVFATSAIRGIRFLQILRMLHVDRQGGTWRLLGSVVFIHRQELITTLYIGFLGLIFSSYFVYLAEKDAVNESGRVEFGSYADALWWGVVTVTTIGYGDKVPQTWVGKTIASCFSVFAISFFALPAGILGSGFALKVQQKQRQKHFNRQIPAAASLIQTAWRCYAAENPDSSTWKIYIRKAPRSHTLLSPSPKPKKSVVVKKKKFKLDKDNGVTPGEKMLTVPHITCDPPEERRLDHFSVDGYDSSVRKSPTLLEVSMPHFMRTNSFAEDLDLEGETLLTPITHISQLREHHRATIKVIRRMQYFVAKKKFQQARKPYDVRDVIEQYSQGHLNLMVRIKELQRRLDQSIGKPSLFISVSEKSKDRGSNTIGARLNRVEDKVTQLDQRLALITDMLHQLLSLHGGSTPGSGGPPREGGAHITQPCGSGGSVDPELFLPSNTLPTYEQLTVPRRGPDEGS
# [19] = target: Potassium voltage-gated channel subfamily KQT member 2 (Rattus norvegicus) (UniProt O88943); assay: rat KCNQ2 channel potentiation, selectivity assay for KCNQ1 potentiator project, KCNQ2-CHO-K1 cells (AID 493009;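 active = mean duplicate potentiation above the buffer control mean plus 5 SD of buffer wells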;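 also: assay conditions were tuned for KCNQ1 rather than KCNQ2 modulators; signal is max minus min fluorescence divided by baseline after thallium stimulus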); details: FluxOR thallium flux fluorescence, at 10 µM; active compounds read high, scaled: buffer 0, activator control 100
# Sequence of Potassium voltage-gated channel subfamily KQT member 2 (Rattus norvegicus) (O88943 whole entry, looked up): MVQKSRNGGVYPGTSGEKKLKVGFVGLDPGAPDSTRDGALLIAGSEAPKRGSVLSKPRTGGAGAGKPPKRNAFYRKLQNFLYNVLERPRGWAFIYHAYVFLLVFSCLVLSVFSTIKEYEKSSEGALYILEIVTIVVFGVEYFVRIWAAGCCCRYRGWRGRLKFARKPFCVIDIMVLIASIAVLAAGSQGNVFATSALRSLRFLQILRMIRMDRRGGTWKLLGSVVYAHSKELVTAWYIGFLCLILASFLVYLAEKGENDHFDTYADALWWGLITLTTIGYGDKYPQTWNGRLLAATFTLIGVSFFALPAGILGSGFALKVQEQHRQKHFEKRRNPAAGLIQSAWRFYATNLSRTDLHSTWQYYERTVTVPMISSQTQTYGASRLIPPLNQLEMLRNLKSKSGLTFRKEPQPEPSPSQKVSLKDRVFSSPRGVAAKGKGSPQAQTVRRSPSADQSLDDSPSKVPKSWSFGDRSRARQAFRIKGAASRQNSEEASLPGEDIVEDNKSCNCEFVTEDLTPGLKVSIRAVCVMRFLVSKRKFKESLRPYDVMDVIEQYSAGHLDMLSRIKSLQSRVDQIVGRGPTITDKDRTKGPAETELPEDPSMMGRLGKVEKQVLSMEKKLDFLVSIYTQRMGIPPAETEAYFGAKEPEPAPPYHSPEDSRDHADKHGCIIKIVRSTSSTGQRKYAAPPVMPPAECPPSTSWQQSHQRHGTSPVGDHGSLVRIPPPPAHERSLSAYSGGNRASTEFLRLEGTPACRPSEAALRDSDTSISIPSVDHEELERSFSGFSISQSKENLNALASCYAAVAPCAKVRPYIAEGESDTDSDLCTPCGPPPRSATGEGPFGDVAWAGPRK
# [20] = target: Potassium voltage-gated channel subfamily KQT member 1 (Homo sapiens) (UniProt P51787); assay: KCNQ1 channel current potentiators, confirmation, orthogonal assay for KCNQ1 potentiator project, IonWorks patch clamp, KCNQ1-CHO cells (AID 493184;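 active = current rise at least 3 SD above the untreated control mean in each of two repeat wells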); details: automated patch clamp current, at 10 µM; active compounds read high
smiles,measurement,setting,value
c1ccc(Nc2nc(Nc3ccccc3)nc(N3CCNCC3)n2)cc1,activation,[1],159% (active)
same,outcome,[2],inactive
same,outcome,[3],inactive
same,outcome,[4],inactive
same,outcome,[5],inactive
same,outcome,[6],inactive
same,outcome,[7],inactive
same,outcome,[8],inactive
same,outcome,[9],inactive
same,activation,[10],35.5% (active)
same,outcome,[11],inactive
same,activation,[12],56.1% (active)
same,outcome,[13],inactive
same,outcome,[14],inactive
same,outcome,[15],inactive
same,outcome,[16],inactive
CN1CCCC(OC(=O)c2cc(Cl)cc(Cl)c2)C1 (stereo not given),activation,[1],186% (active)
same,activation,[2],112% (active)
same,outcome,[3],inactive
same,outcome,[4],inactive
same,outcome,[5],inactive
same,outcome,[6],inactive
same,outcome,[7],inactive
same,outcome,[8],inactive
same,outcome,[9],inactive
same,activation,[10],38.5% (active)
same,outcome,[11],inactive
same,activation,[12],67.9% (active)
same,outcome,[13],inactive
same,outcome,[14],inactive
same,outcome,[15],inactive
same,outcome,[16],inactive
FC(F)(F)c1cnc(N2CCCN(C(=S)Nc3ccccc3)CC2)c(Cl)c1,activation,[1],208% (active)
same,activation,[2],62% (active)
same,outcome,[3],inactive
same,outcome,[4],inactive
same,outcome,[5],inactive
same,outcome,[6],inactive
same,outcome,[7],inactive
same,outcome,[8],inactive
same,outcome,[9],inactive
same,outcome,[10],inactive
same,outcome,[11],inactive
same,activation,[12],84.8% (active)
same,outcome,[13],inactive
same,outcome,[14],inactive
same,outcome,[15],inactive
same,outcome,[16],inactive
Cn1c(-c2cccc3ccccc23)n[nH]c1=S,activation,[1],117% (active)
same,activation,[2],97% (active)
same,outcome,[3],inactive
same,outcome,[4],inactive
same,outcome,[5],inactive
same,outcome,[6],inactive
same,outcome,[7],inactive
same,outcome,[8],inactive
same,outcome,[9],inactive
same,outcome,[10],inactive
same,outcome,[11],inactive
same,activation,[12],30.5% (active)
same,outcome,[13],inactive
same,outcome,[14],inactive
same,outcome,[15],inactive
same,outcome,[16],inactive
Clc1ccc(OCCNCCc2ccccc2)cc1,outcome,[1],inactive
same,outcome,[2],inactive
same,outcome,[3],inactive
same,outcome,[4],inactive
same,outcome,[5],inactive
same,outcome,[6],inactive
same,outcome,[7],inactive
same,outcome,[8],inactive
same,outcome,[9],inactive
same,activation,[10],53% (active)
same,outcome,[11],inactive
same,activation,[12],24.4% (active)
same,outcome,[13],inactive
same,outcome,[14],inactive
same,outcome,[15],inactive
same,outcome,[16],inactive
O=C(NCCc1ccccn1)c1ccc(OC2CCN(CCc3ccccc3)CC2)cc1,activation,[1],76% (active)
same,outcome,[2],inactive
same,outcome,[3],inactive
same,outcome,[4],inactive
same,outcome,[5],inactive
same,outcome,[6],inactive
same,outcome,[7],inactive
same,outcome,[8],inactive
same,outcome,[9],inactive
same,activation,[10],44.5% (active)
same,outcome,[11],inactive
same,outcome,[12],inactive
same,outcome,[13],inactive
same,outcome,[14],inactive
same,outcome,[15],inactive
same,outcome,[16],inactive
CC1CCCCN1S(=O)(=O)c1ccc(C(=O)N(CCCN(C)C)c2nc3ccc(Br)cc3s2)cc1 (stereo not given),outcome,[1],inactive
same,outcome,[2],inactive
same,outcome,[3],inactive
same,outcome,[4],inactive
same,outcome,[5],inactive
same,outcome,[6],inactive
same,outcome,[7],inactive
same,outcome,[8],inactive
same,outcome,[9],inactive
same,outcome,[10],inactive
same,outcome,[11],inactive
same,activation,[12],21% (active)
same,outcome,[13],inactive
same,outcome,[14],inactive
same,activation,[15],14.9% (active)
same,outcome,[16],inactive
CCCCCSc1nnc2c(n1)OC(c1cccn1C)N(C(C)=O)c1ccccc1-2 (stereo not given),outcome,[1],inactive
same,outcome,[2],inactive
same,outcome,[3],inactive
same,outcome,[4],inactive
same,outcome,[5],inactive
same,outcome,[6],inactive
same,outcome,[7],inactive
same,outcome,[8],inactive
same,outcome,[9],inactive
same,outcome,[10],inactive
same,outcome,[11],inactive
same,activation,[12],18% (active)
same,outcome,[13],inactive
same,outcome,[14],inactive
same,outcome,[15],inactive
same,outcome,[16],inactive
CC(=O)Nc1ccc(CN2CCCC(C(=O)c3ccc(C(F)(F)F)cc3)C2)cc1 (stereo not given),activation,[1],358% (active)
same,activation,[2],86% (active)
same,outcome,[3],inactive
same,outcome,[4],inactive
same,outcome,[5],inactive
same,outcome,[6],inactive
same,outcome,[7],inactive
same,outcome,[8],inactive
same,outcome,[9],inactive
same,activation,[10],37.5% (active)
same,outcome,[11],inactive
same,activation,[12],40.5% (active)
same,outcome,[13],inactive
same,outcome,[14],inactive
same,outcome,[15],inactive
same,outcome,[16],inactive
COc1cc(OC)cc(C(=O)NC(=S)NNC(=O)[C@H]2C[C@@H]2c2ccccc2)c1,activation,[1],162% (active)
same,outcome,[2],inactive
same,outcome,[3],inactive
same,outcome,[4],inactive
same,outcome,[5],inactive
same,outcome,[6],inactive
same,outcome,[7],inactive
same,outcome,[8],inactive
same,outcome,[9],inactive
same,outcome,[10],inactive
same,outcome,[11],inactive
same,activation,[12],99% (active)
same,outcome,[13],inactive
same,outcome,[14],inactive
same,activation,[15],40.4% (active)
same,outcome,[16],inactive
same,outcome,[17],inactive
same,potentiation,[18],37.5% (active)
same,outcome,[19],inactive
same,outcome,[20],inactive
Cc1ccc(NS(=O)(=O)c2ccc(C(=O)N3CC(C)CC(C)C3)cc2)cc1 (stereo not given),activation,[1],103% (active)
same,outcome,[2],inactive
same,outcome,[3],inactive
same,outcome,[4],inactive
same,outcome,[5],inactive
same,outcome,[6],inactive
same,outcome,[7],inactive
same,outcome,[8],inactive
same,outcome,[9],inactive
same,activation,[10],65.5% (active)
same,outcome,[11],inactive
same,activation,[12],43.8% (active)
same,outcome,[13],inactive
same,outcome,[14],inactive
same,activation,[15],25.6% (active)
same,outcome,[16],inactive
same,activation,[17],138% (active)
same,outcome,[18],inactive
same,outcome,[19],inactive
same,outcome,[20],inactive
CC[C@@H](C(=O)[C@@H](C)[C@@H](O)[C@H](C)CCc1ccc(C)c(O)c1C(=O)O)[C@H]1O[C@](CC)([C@H]2CC[C@](O)(CC)[C@H](C)O2)C[C@@H]1C,activation,[1],472% (active)
same,outcome,[2],inactive
same,outcome,[3],inactive
same,outcome,[4],inactive
same,outcome,[5],inactive
same,outcome,[6],inactive
same,outcome,[7],inactive
same,outcome,[8],inactive
same,outcome,[9],inactive
same,activation,[10],58.5% (active)
same,outcome,[11],inactive
same,activation,[12],177% (active)
same,outcome,[13],inactive
same,outcome,[14],inactive
same,activation,[15],82.7% (active)
same,outcome,[16],inactive
same,activation,[17],558% (active)
same,potentiation,[18],149% (active)
same,potentiation,[19],502% (active)
same,outcome,[20],inactive
CN(CCc1nc2ccc(Cl)cc2[nH]1)Cc1nc(CC2CC2)no1,activation,[1],115% (active)
same,outcome,[2],inactive
same,outcome,[3],inactive
same,outcome,[4],inactive
same,outcome,[5],inactive
same,outcome,[6],inactive
same,outcome,[7],inactive
same,outcome,[8],inactive
same,outcome,[9],inactive
same,outcome,[10],inactive
same,outcome,[11],inactive
same,activation,[12],23.4% (active)
same,outcome,[13],inactive
same,outcome,[14],inactive
same,outcome,[15],inactive
same,outcome,[16],inactive
CCCOc1ccc(C(=O)NNC(=S)NC(=O)c2ccccc2)cc1,activation,[1],152% (active)
same,outcome,[2],inactive
same,outcome,[3],inactive
same,outcome,[4],inactive
same,outcome,[5],inactive
same,outcome,[6],inactive
same,outcome,[7],inactive
same,outcome,[8],inactive
same,outcome,[9],inactive
same,outcome,[10],inactive
same,outcome,[11],inactive
same,activation,[12],122% (active)
same,outcome,[13],inactive
same,outcome,[14],inactive
same,activation,[15],39.5% (active)
same,outcome,[16],inactive
same,activation,[17],180% (active)
same,potentiation,[18],168% (active)
same,potentiation,[19],318% (active)
same,outcome,[20],inactive
